Laboratory results as given in PubChem BioAssay (NCI).
Several values for one entry are separate records, joined by “and”; a condition that tells them apart may be missing. Equal values may be shown once. About 83,000 compounds went through this panel and 20% of them were active in at least one assay; those are over-represented in the sample as a whole.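 Plates (96-well) were seeded with cells, treated with compound at one concentration, and incubated for 48 hours before percent growth was determined.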 Activity calls are given as the source filed them. Rule for the calls: active = growth percent below 10; inactive = the rest.

The compounds below were run on UACC-62 melanoma (assay: NCI-60 one-dose screen, 48 h (100 = growth as untreated, 0 = no growth, -100 = all killed)). Conditions: 10 µM unless noted.

| Compound | growth |
| --- | --- |
| CNC(=S)c1nnsc1N | 70.7% [100 µM] (inactive) and -2.69% [100 µM] (active) |
| N#Cc1c(N)oc(-c2cccc([N+](=O)[O-])c2)c1C#N | -82.9% [100 µM] (active) and -75% [100 µM] (active) |
| Cc1ccc2c(sc(-c3ccc4c(c3)sc(-c3ccc5c(c3)sc(-c3ccc(N(C)C)cc3)[n+]5C)[n+]4C)[n+]2C)c1S(=O)(=O)O (tested in a mixture with another compound) | 48.6% [100 µM] (inactive) and 10.5% [100 µM] (inactive) |
| COc1ccc2nc(NC(=O)/C(C#N)=C/c3ccccc3)sc2c1 | 36.9% [100 µM] (inactive) and 15.8% [100 µM] (inactive) |
| CCOc1cc2c(cc1O)/C(=N/NS(=O)(=O)c1ccc(C)cc1)C[C@@H]1[C@@H]2CC[C@]2(C)[C@@H](O)CC[C@@H]12 | -88.9% [100 µM] (active) |
| Cn1c2c(c3ccccc3c1=O)C(=O)c1ccccc1-2 | 27.3% [100 µM] (inactive) and -100% [100 µM] (active) |
| O=C1NC(N/N=C\c2ccccc2)=N/C1=C/c1ccc(Cl)cc1 | -9.96% [100 µM] (active) and 107% [100 µM] (inactive) |
| O=c1c2ccccc2nc(-c2ccccc2)n1/N=C/c1ccccc1[N+](=O)[O-] | 54.7% [100 µM] (inactive) and 24.5% [100 µM] (inactive) |
| CCCCCCCCCC(=O)CC(=O)c1c(O)cc(O)cc1O | -97.6% [75 µM] (active) and -88.4% [75 µM] (active) |
| C=C1C2CCC3C4(C)CCCC(C)(C(=O)O)C4CCC3(C2)C1OC(=O)/C(C)=C/C (centres undefined) | -47.9% [100 µM] (active) and 42.1% [100 µM] (inactive) |
| CCC(c1ccc(N(C)C)cc1)C1NC(=S)NC1=O (centres undefined) | 20.7% [100 µM] (inactive) and 17.1% [100 µM] (inactive) |
| O=C(Cc1nc2ccc(C(=O)c3ccccc3)cc2[nH]c1=O)C(=O)Nc1ccccc1[N+](=O)[O-] | 30.2% [100 µM] (inactive) and -20.2% [100 µM] (active) |
| CC1CC(=O)N(N(C)C)C(C#N)(C#N)C1(C#N)C#N (centres undefined) | -96.5% [100 µM] (active) and -97.6% [100 µM] (active) |
| Cc1ccc(NC(=O)/C(=N\NC(N)=O)c2c(O)c3ccccc3[nH]c2=O)cc1 | 87% [100 µM] (inactive) and 83% [100 µM] (inactive) |
| Cc1ccc(/C=N/Nc2cnccn2)s1 | 58.8% [100 µM] (inactive) and 98.5% [100 µM] (inactive) |
| CC1(C)S[C@H](CN)N[C@H]1C(=O)OC(c1ccccc1)c1ccccc1 | 34.2% [100 µM] (inactive) and -100% [100 µM] (active) |
| COc1c(O)ccc(C2=Cc3ccc(O)cc3OC2)c1OC | -72.2% [100 µM] (active) and -24.7% [100 µM] (active) |
| C[C@@H]1CC[C@H]2C(C)(C)[C@H]3C[C@@]12CC[C@@]3(C)O | 80.1% [100 µM] (inactive) and 6.26% [100 µM] (active) |
| O[C@H]1[C@H](O)[C@@H](Cn2nnc(-c3ccccc3)c2-c2ccccc2)OCO[C@@H]1Cn1nnc(-c2ccccc2)c1-c1ccccc1 | -77.8% [100 µM] (active) |
| O=C1c2cccnc2-c2nccc3ccnc1c23 | -95.5% [100 µM] (active) and -100% [100 µM] (active) |
| C=CCn1c2c(c3ccccc3c1=O)C(=O)c1ccccc1-2 | 66.9% [100 µM] (inactive) and 11.1% [100 µM] (inactive) |
| COC(=O)c1cc(C#N)[nH]c1-c1ccsc1 | 67.3% [100 µM] (inactive) and 25.1% [100 µM] (inactive) |
| COc1c2c(c3c(c1OC)c(=O)c1ccccc1n3C)OCO2 | 58.8% [100 µM] (inactive) |
| CC1OC(Oc2c(-c3cc(O)c(O)c(O)c3)oc3cc(O)cc(O)c3c2=O)C(O)C(O)C1O (centres undefined) | 59.6% [100 µM] (inactive) and -60.3% [100 µM] (active) |
| CCOC(=O)COc1cc(-c2ccccc2)nc2cc(F)ccc12 | 67.3% [100 µM] (inactive) and 60.3% [100 µM] (inactive) |
| COc1cc2c(c3c1c(=O)c1ccccc1n3C)C=C([N+](=O)[O-])C(C)(C)O2 | -21.5% [100 µM] (active) and -100% [100 µM] (active) |
| COC(=O)C(=O)C(C(=O)C(=O)Nc1ccccc1OC)c1nc2ccc([N+](=O)[O-])cc2[nH]c1=O (centres undefined) | 41.9% [100 µM] (inactive) and 22.7% [100 µM] (inactive) |
| NC1N=C(c2ccc(Cl)cc2)C2=C(N1)c1ccccc1CC2 (centres undefined) | 36.7% [100 µM] (inactive) and -55.8% [100 µM] (active) |
| COc1ccc(-c2coc3c4c(ccc3c2=O)OCO4)cc1OC | 43.3% [100 µM] (inactive) and 6.94% [100 µM] (active) |
